Laboratory results: PMC12215968

molecular target: Ubiquitin-ribosomal protein eS31 fusion protein (UniProt P62979); assay: cross-link between two proteins; cross-linking mass spectrometry

Listed as a hit, yes:
Ubiquitin-conjugating enzyme E2 K, P61086
Ubiquitin-conjugating enzyme E2 N, P61088
Ubiquitin carboxyl-terminal hydrolase 5, P45974
